# Data from PubChem BioAssay AID430 (Sanford-Burnham Center for Chemical Genomics, 2006).
# The whole screen tested about 63,000 compounds, of which about 1,100 (1.7%) were called active. Cut-off read from the data, not from the text of the source: active = cytotoxicity above about 50%; inactive = the rest. The entries come from a sample that favours actives as a whole. Potency and affinity values are given separately.
# Assay: cytotoxicity in HPDE-C7 cells, cell-based, fluorescence, HTS (AID 430);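 note: cells exposed to compound for 48 hours before viability readout; 0% = vehicle and 100% = reference cytotoxic drug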
# Details: HPDE-C7 pancreatic duct cells viability, at 10 µM, active compounds read high
row,Structure (SMILES),cytotoxicity
1,COc1ccc2nc(Nc3nc(C)c(C(C)=O)s3)sc2c1,18.2% (inactive)
2,CCCOc1ccc(C(=O)NCc2cccnc2)cc1,-13.2% (inactive)
3,COC(=O)c1ccccc1NC(=O)c1ccc(COc2ccccc2)o1,-7.8% (inactive)
4,CCc1[nH]nc2c1C(c1cccc(OC(=O)N3CCOCC3)c1)C(C#N)=C(N)O2 (stereo not drawn),-34.3% (inactive)
5,O=C(NC1=NCCS1)Nc1ccccc1,1.2% (inactive)
6,C=Cn1ccnc1P(=S)(c1ccc2c(c1)c1ccccc1n2CC)c1nccn1C=C,73.4% (active)
7,CCc1c(O)nc(SCC(=O)Nc2ccc(OC)cc2)n(C2CCCCC2)c1=O,-8.3% (inactive)
8,CCOc1cc(/C=N/n2cnnc2)ccc1OCC(=O)Nc1ccccc1OC,7.2% (inactive)
9,Cc1ccccc1Cc1c(C)nc2nc(SCC(=O)NCc3ccco3)nn2c1C,12% (inactive)
10,COc1ccc(OC)c(C2C=C(c3ccc(C)c(C)c3)Nc3nnnn32)c1 (stereo not drawn),10.4% (inactive)
11,CC1Cc2nc(SCC(=O)N3CCc4ccccc43)n(C)c(=O)c2S1 (stereo not drawn),-19.6% (inactive)
12,O=C(CCCSc1nc2ccccc2s1)Nc1nccs1,-2.3% (inactive)
13,c1cncc(-c2nc(NCc3ccco3)c3ccccc3n2)c1,5.3% (inactive)
14,COC(=O)c1ccc(/C(O)=C(\C#N)c2nc3ccccc3s2)cc1,58.4% (active)
15,Nc1c(C(=O)NC2CCCCC2)c2nc3ccccc3nc2n1/N=C/c1ccco1,5.1% (inactive)
16,Cc1cccc2cc3c(nc12)SC(=NCC1CCCO1)N(Cc1ccco1)C3 (stereo not drawn),53.7% (active)
17,CC(C)NS(=O)(=O)c1ccc(CCC(=O)O)cc1,-5.7% (inactive)
18,O=C1CC(N2CCOCC2)C(=O)N1c1ccc2c(c1)OCO2 (stereo not drawn),-4.6% (inactive)
19,CS(=O)(=O)c1ncc(Cl)c(C(=O)Nc2ccc(N3CCOCC3)cc2)n1,72.4% (active)
20,CCOc1ccc2nc(NC(=O)CN3CCC(n4nnc5cc(F)ccc54)CC3)sc2c1,55.7% (active)
21,CC(=O)N(CC(=O)Nc1nn(-c2ccccc2)nc1C(N)=O)Cc1ccccc1,-8.2% (inactive)
22,c1ccc2c(SCc3cn4cccnc4n3)ncnc2c1,13.3% (inactive)
23,CCCSc1nnc(NC(=O)c2sc3nc(-c4cccs4)ccc3c2N)s1,41.2% (inactive)
24,CCCc1cc(-c2[nH]ncc2-c2ccc(C(=O)OCC)o2)c(O)cc1O,4.4% (inactive)
25,CCCn1c(CNc2ccccc2O)nc2ccccc21,14.5% (inactive)
26,COc1ccc(-c2oc3ncn4nc(Cc5ccccc5)nc4c3c2-c2ccc(OC)cc2)cc1,62.3% (active)

row,Structure (SMILES),cytotoxicity
1,CCCN(CCC)S(=O)(=O)c1ccc(C(=O)Nc2nnc(-c3cccc(OC)c3)o2)cc1,66.4% (active)
2,O=C(Nc1cccc(C(F)(F)F)c1)c1cccnc1N1CCN(CCO)CC1,-10.8% (inactive)
3,CC(=O)Oc1c(S(=O)(=O)c2ccccc2)c(C)nn1C(C)(C)C,13.3% (inactive)
4,CCOC(=O)N1CCN(c2cc(NCCC(=O)O)c3c4c(onc24)-c2ccccc2C3=O)CC1,58.8% (active)
5,c1ccc(CCN2CN(CCCN3CCOCC3)c3nc4ccccc4n3C2)cc1,-23.9% (inactive)
6,COCCCNC(=O)c1c(N)n(/N=C/c2cccnc2)c2nc3ccccc3nc12,33.1% (inactive)
7,CCOC(=O)COc1cccc2c(=O)n(CC(=O)N3CCN(C(=O)OCC)CC3)ccc12,-9.2% (inactive)
8,Cc1cccc2cc(COC(=O)c3ccccn3)c(=O)[nH]c12,-10.7% (inactive)
9,Fc1ccc(-c2ccc(-c3nn4c(-c5ccco5)nnc4s3)o2)cc1,73.5% (active)
10,CS(=O)(=O)Nc1ccccc1C(=O)Nc1cccc(Cl)c1,5.3% (inactive)
11,O=C(Cn1cccc1)Nc1ccc(OC(F)(F)F)cc1,-1.8% (inactive)
12,O=C1c2ccccc2-c2ncnc3cccc1c23,0.7% (inactive)
13,COc1ccc(NC(C)=O)cc1NC(=O)CSc1nnc(-c2cccnc2)n1C,-13.3% (inactive)
14,CCOc1ccc(-c2[nH]ncc2Oc2ccccc2OCC)c(O)c1,53.9% (active)
15,O=C(Nc1ccc2nc(-c3ccco3)c(-c3ccco3)nc2c1)N1CCCCCC1,29.1% (inactive)
16,Cc1cccc(N2CCN(C(=O)c3cn(C)c(=O)c4c3c3ccccc3n4C)CC2)c1C,53.7% (active)
17,Cc1ccc(S(=O)(=O)N2CCC(C(=O)Nc3nnc(COc4ccccc4)s3)CC2)cc1,-3.6% (inactive)
18,Cc1nc2cc(C(=O)OCC(=O)N(CC(C)C)C3CCS(=O)(=O)C3)ccc2n1-c1ccccc1 (stereo not drawn),-10.3% (inactive)
19,COc1cccc(C2=CC(c3ccccc3)n3nnnc3N2)c1 (stereo not drawn),53.7% (active)
20,CCCCNC(=O)Nc1cc(C(F)(F)F)c[nH]c1=O,4.6% (inactive)
21,COc1cccc(-n2c(CNC(=O)OC(C)(C)C)n[nH]c2=S)c1,2.9% (inactive)
22,COc1ccc(C(O)C(CN2CCOCC2)c2ccccc2)cc1F (stereo not drawn),-2.2% (inactive)
23,CCOC(=O)c1cnc2c(C(=O)OC)cccc2c1NCCN1CCOCC1,-10.4% (inactive)
24,N#CCCCN1C(=O)C(O)(CC(=O)c2ccc3c(c2)OCCO3)c2ccccc21 (stereo not drawn),-27.8% (inactive)
25,COc1ccc(C(=O)NCC(C)CN(C)C)cc1 (stereo not drawn),-2.3% (inactive)
26,CCC(C)(NC(=O)c1ccc(=O)[nH]c1)C(=O)NC1CCCC1 (stereo not drawn),-7% (inactive)

row,Structure (SMILES),cytotoxicity
1,c1ccc2c(c1)[nH]c1c(N3CCSCC3)ncnc12,44% (inactive)
2,CC1=C(C(=O)NCc2ccccc2)C(c2ccc(C)o2)n2ncnc2N1 (stereo not drawn),-15% (inactive)
3,COc1ccc(S(=O)(=O)N(C)CC(=O)N2CCCCCC2)cc1OC,-2.9% (inactive)
4,CCOC(=O)CSC1=C(C#N)C(c2sccc2C)CC(=O)N1 (stereo not drawn),63.5% (active)
5,CCOc1nc(-c2ccccc2)ccc1-c1noc(-c2ccncc2)n1,5.2% (inactive)
6,COc1ccc(C(=O)CSc2nnc(-c3ccccn3)n2Cc2ccco2)cc1,-5% (inactive)
7,COC(=O)C1CCN(C(=O)C(C)Oc2ccc(Cl)cc2Cl)CC1 (stereo not drawn),-16.4% (inactive)
8,CC1CCCC(NS(=O)(=O)c2ccc3c(c2)OCCO3)C1C (stereo not drawn),-7.8% (inactive)
9,N#Cc1cn(Cc2ccccc2)c2ccccc12,6.7% (inactive)
10,COC(=O)c1c(NC(=O)c2ccoc2C)sc2c1CCC2,-21% (inactive)
11,CCSc1nnc(NC(=O)CSc2nccn2-c2cc(C)cc(C)c2)s1,-2.2% (inactive)
12,CN(Cc1cnn(C)c1)C(=O)c1cc2ccccc2oc1=O,-0.7% (inactive)
13,COc1cccc(C2=CC(c3cccc(OC)c3OC(F)F)n3nnnc3N2)c1 (stereo not drawn),-21.2% (inactive)
14,O=C1CCCC2=C1C(c1cccc(Br)c1)n1nc(-c3ccco3)nc1N2 (stereo not drawn),-0.5% (inactive)
15,O=C(Cn1nnc(-c2ccccc2NC(=O)c2cccs2)n1)Nc1ccccc1,-6.9% (inactive)
16,CCOc1ccccc1NC(=O)Cn1nnc(C(=O)Nc2ccc(C)cc2)c1N,-0.5% (inactive)
17,CCCc1[nH]nc2c1C(c1ccccc1OC)C(C#N)=C(N)O2 (stereo not drawn),4.9% (inactive)
18,C=CCn1c(C)cc(C(=O)CSc2nnc(Cc3ccccc3)o2)c1C,-20.7% (inactive)
19,CCc1ccccc1NC(=O)CCc1nc(-c2ccc(C)cc2)no1,-5.6% (inactive)
20,O=C(NCc1ccco1)c1ccc(S(=O)(=O)N2CCCc3ccccc32)cc1,-2.8% (inactive)
21,Cc1cccc2cc(C#N)c(SCC(=O)N3CCC(C)CC3)nc12,8.5% (inactive)
22,Cc1ccc(C(N)=S)c(C)c1,-27.6% (inactive)
23,CCCOc1ccccc1C1CC(=O)Nc2cc3c(cc21)OCO3 (stereo not drawn),54.1% (active)
24,COc1ccc(OCc2nc(N)nc(Nc3cccc(C)c3C)n2)cc1,-10.3% (inactive)
25,O=C(CSc1nc2ccccc2s1)NC(=O)NCc1ccco1,82.9% (active)
26,Nn1c(Cc2ccccc2F)nnc1SCC(=O)N1CC(=O)Nc2ccccc21,-3.4% (inactive)

row,Structure (SMILES),cytotoxicity
1,CC(C)c1ccc(-c2nc(N3CCCCC3)[nH]c(=O)c2C#N)cc1,24.7% (inactive)
2,CC(C)c1nc2sc3c(NCc4ccco4)ncnc3c2c2c1COC(C)(C)C2,-10.3% (inactive)
3,O=C(CSc1nnc(-c2cc3ccccc3cc2O)n1Cc1ccco1)c1ccc(F)cc1,-5.2% (inactive)
4,Cc1ccc2c(c1)c1ncnc(N3CCN(c4ccccc4)CC3)c1n2C,-1.6% (inactive)
5,Cc1csc2ncc(C(=O)Nc3ccc4c(c3)OCCO4)c(=O)n12,-20.4% (inactive)
6,Cc1ccccc1NC(=O)CSc1nc2c(c(-c3ccco3)c1C#N)CCCC2,-20.7% (inactive)
7,C/C(=N\O)c1c(C)c2ccccc2n1C,-0.6% (inactive)
8,COc1ccc(-c2nnc(NC(=O)c3ccc(S(=O)(=O)N4CCCc5ccccc54)cc3)o2)cc1,53.1% (active)
9,Cc1nn(C)c(C)c1S(=O)(=O)NC1CCCc2ccccc21 (stereo not drawn),-10% (inactive)
10,CCOc1cc(NC(=O)c2ccco2)c(OCC)cc1NC(=O)CCC(=O)NCc1cccnc1,32.8% (inactive)
11,CC1=NOC2(C1)N(C)c1ccccc1C2(C)C (stereo not drawn),-10.1% (inactive)
12,O=S(=O)(CCN1CCN(C(c2ccccc2)c2ccccc2)CC1)C(F)(F)F,-0.3% (inactive)
13,O=C1CCC(=O)N1OCCOc1ccc2c(c1)CCC2,-1.4% (inactive)
14,N#CCSc1nc2cc(C(=O)N3CCC(C(N)=O)CC3)ccc2c2nc3ccccc3n12,75.7% (active)
15,CC1(C)CC(=O)C(C=NC2CCCCC2)=C(O)C1,-6.9% (inactive)
16,Cc1cccc2sc(NC(=O)CNS(=O)(=O)c3ccc(Br)s3)nc12,1.3% (inactive)
17,O=C(O)c1cc(-c2ccccc2)nc2ccccc12,-1.2% (inactive)
18,Cc1ccc(/C=c2/sc3nnc(-c4ccccc4Cl)n3c2=O)o1,69.7% (active)
19,O=C(NCCc1ccccc1)C1CCCN(S(=O)(=O)c2cccc3nsnc23)C1 (stereo not drawn),-0.3% (inactive)
20,CC(=O)Nc1nc2c(F)cccc2s1,9.8% (inactive)
21,O=C(NC1CCCCCCC1)c1c(O)c2ccccc2[nH]c1=O,-13.7% (inactive)
22,COc1ccc(O)c(-c2[nH]ncc2C(=O)c2ccccc2C)c1,-8.4% (inactive)
23,Cc1cc(=O)[nH]c(N2CCN(C(c3ccccc3)c3ccccc3)CC2)n1,-6% (inactive)
24,O=C(c1ccc2c(c1)OCO2)N1CCCc2ccccc21,-12.5% (inactive)
25,CCOC(=O)/C=C(\C)Sc1cc(=O)oc2ccccc12,78.4% (active)
